Rows were chosen to be rich in hits. Some 2.7% of all compounds tested hit in one or more screens of this group.
IDE cell activ: human IDE activators in live cells, primary screen, fluorescence polarization, HEK cells, FAbeta-B substrate | Insulin-degrading enzyme (Homo sapiens), P14735 | FAbeta-B cleavage; 0% vehicle, 100% cell-free pure enzyme wells | activation, % at 5.96 µM | 340,000 compounds, 0.073% hits | AID 493087, 2011;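 active = activation above the mean of all tested compounds plus 3 SD, set per screening campaign, cut at about 17% in these data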
CHT inh: inhibitors of human choline transporter CHT. High affinity choline transporter 1 (Homo sapiens), Q9GZV3. CHT-expressing cells, membrane potential dye, choline response; stronger effect = lower value. B-score at 10 µM. 310,000 compounds, 0.86% hits. AID 488975, 2010;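 active = B-score over 3 SD under the library average, and starting fluorescence ratio not unusually high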;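 also: choline stimulus applied at its EC90 after an EC20 pre-addition; B-score computed on integrated fluorescence ratio after choline addition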
TMEM16A act: TMEM16A chloride channel activators or potentiators, primary screen, cell-based, HTS; Anoctamin-1 (Mus musculus), Q8BHY3; 340,000 compounds, 0.3% hits; AID 623877, 2012; HEK293 TMEM16A/YFP-H148Q/I152L, iodide quench fluorescence; stronger effect = lower value; B-score at 10 µM;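 active = fluorescence-ratio B-score plate-corrected deviation score at least 3 library SD below zero, with starting fluorescence score within 5 deviations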;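 also: channel opened by trigger with iodide after compound preincubation; score built on the fluorescence ratio of max minus min over baseline; more negative score means more quench and so TMEM16A activation or potentiation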
IDE inh: human IDE inhibitors in live cells, primary screen, fluorescence polarization, HEK cells, FAbetaB substrate. Insulin-degrading enzyme (Homo sapiens), P14735. FAbetaB cleavage. inhibition, % at 5.59 µM. 320,000 compounds, 0.41% hits. AID 434962, 2010;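 active = percent inhibition above the average of all tested compounds plus 3 SD, set per screening campaign, cut at about 16% in these data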;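 also: IDE supplied by intact live HEK cells; FP after avidin binding of uncleaved biotin substrate so inhibition keeps polarization high; 0% = DMSO wells and 100% = 60 µM reference IDE inhibitor Ii1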
CHT PAM: CHT positive allosteric modulators, primary screen, cell-based, membrane potential dye, choline EC20 | High affinity choline transporter 1 (Homo sapiens), Q9GZV3 | CHT-expressing cells; stronger effect = higher value; LV-AA mutant CHT in HEK293 cells | B-score at 10 µM | 310,000 compounds, 0.49% hits;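 active = initial fluorescence not abnormally high and integrated response B-score, plate-corrected, over 3 SD above library mean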
ANO1 block: TMEM16A chloride channel inhibitors, primary screen, cell-based, HTS; HEK293 TMEM16A/YFP iodide influx fluorescence, ionomycin; normalized B-score (activity score, 25-100; higher = stronger inhibition) at 10 µM; 310,000 compounds, 1.2% hits; AID 588511, 2011;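 active = ratio plate-corrected score three or more library SD toward inhibition, starting fluorescence score within five deviations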;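 also: score derived from kinetic fluorescence span divided by baseline fluorescence per well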
Active calls of the source: *.

For Cc1ccc(-n2nc3c(=O)n(C(C)C(=O)NCCc4cccs4)nc(C)c3c2C)cc1 (configuration not stated) the results were IDE cell activ 6, CHT inh -5.5*, TMEM16A act inactive, IDE inh 7, CHT PAM inactive and ANO1 block inactive.
Screening O=C(O)CN1C(=O)C(=O)N(Cc2ccccc2F)C1=O returned IDE cell activ 3, CHT inh inactive, TMEM16A act inactive, IDE inh 4, CHT PAM inactive and ANO1 block inactive.
`Cc1cc(C)cc(C(=O)NCC(=O)OCC(=O)Nc2ccc(C)cc2Br)c1` gave IDE cell activ 2, CHT inh inactive, TMEM16A act -4.6*, IDE inh -2, CHT PAM inactive and ANO1 block inactive.
CN(C)C(=S)c1ccccc1 was read as CHT inh inactive, TMEM16A act inactive, IDE inh 9, CHT PAM inactive and ANO1 block inactive.
`NC1=NC(c2cccc(Cl)c2)N(CCc2ccc(F)cc2)C(N)=N1` (configuration not stated) gave IDE cell activ 5, CHT inh inactive, TMEM16A act inactive, IDE inh 1, CHT PAM inactive and ANO1 block inactive.
For O=C(c1ccc(CSc2nc3ccncc3[nH]2)cc1)N1CCN(c2cccc(Cl)c2)CC1 the results were IDE cell activ -7, CHT inh inactive, TMEM16A act inactive, IDE inh -5, CHT PAM inactive and ANO1 block 100*.
Oc1ccc(Cl)cc1Cc1cc(Cl)ccc1O was read as IDE cell activ 10, CHT inh inactive, TMEM16A act inactive, IDE inh 7, CHT PAM inactive and ANO1 block 100*.
`Nc1cccc(Nc2nc(OC(C(F)(F)F)C(F)(F)F)nc(OC(C(F)(F)F)C(F)(F)F)n2)c1` gave IDE cell activ -2, CHT inh inactive, TMEM16A act inactive, IDE inh 4, CHT PAM inactive and ANO1 block 100*.
For CCOC(=O)Nc1cccnc1Sc1ccc(Cl)cc1 the results were IDE cell activ -2, CHT inh inactive, TMEM16A act inactive, IDE inh -4, CHT PAM inactive and ANO1 block inactive.
Screening CC(=O)c1cc(Cl)ccc1OCC(=O)Nc1cccc(S(=O)(=O)N2CCCC2)c1 returned IDE cell activ 4, TMEM16A act inactive and IDE inh -1.
`COc1ccc(C(C[N+](=O)[O-])C2(c3ccc(OC)c(OC)c3)C(=O)c3ccccc3C2=O)cc1` (configuration not stated) gave IDE cell activ -9, CHT inh inactive, TMEM16A act inactive, IDE inh 16*, CHT PAM inactive and ANO1 block inactive.
`O=C(Nc1ccccc1)c1ccc(NCc2cccnc2)c(S(=O)(=O)N2CCOCC2)c1` gave IDE cell activ 4, CHT inh inactive, TMEM16A act -6.8*, IDE inh -4, CHT PAM inactive and ANO1 block inactive.
`CCCCCCN1C2=NCCN2c2ccccc21` gave IDE cell activ 1, CHT inh inactive, TMEM16A act inactive, IDE inh 10, CHT PAM inactive and ANO1 block inactive.
`O=[N+]([O-])c1ccc(OCc2nnc(-c3ccccc3)o2)cc1` gave IDE cell activ -3, CHT inh inactive, TMEM16A act inactive, IDE inh 8, CHT PAM inactive and ANO1 block 100*.
`COc1cc(/C=C2/C(=N)N3C(SC)=NSC3=NC2=O)ccc1OC(=O)c1ccco1` gave IDE cell activ -5, CHT inh -6.5*, TMEM16A act inactive, IDE inh -2, CHT PAM inactive and ANO1 block inactive.
CCOC(=O)C1(Cc2ccccc2C(F)(F)F)CCN(CCCn2cccn2)CC1 was read as IDE cell activ 13, CHT inh inactive, TMEM16A act -6.6*, IDE inh 7, CHT PAM inactive and ANO1 block inactive.
`O=C(CSc1ncccn1)NC(=O)Cc1ccccc1` gave IDE cell activ 0, TMEM16A act inactive and IDE inh 1.
`CC1(C)Cc2ccccc2-c2nnc(SCC(=O)N3CCN(c4ccccc4)CC3)n21` gave IDE cell activ -6, CHT inh inactive, TMEM16A act inactive, IDE inh 6, CHT PAM inactive and ANO1 block 25*.
For COC(=O)Cn1c(CN2CCC(Cc3ccccc3)CC2)nc2c1c(=O)n(C)c(=O)n2C the results were IDE cell activ 5, CHT inh inactive, TMEM16A act inactive, IDE inh -5, CHT PAM inactive and ANO1 block 25*.
Screening N#C/C(=C/c1ccc(O)c([N+](=O)[O-])c1)C(=O)Nc1ccccc1 returned IDE cell activ 2, CHT inh inactive, TMEM16A act inactive, IDE inh 5, CHT PAM inactive and ANO1 block 25*.
`Cc1ccc(NC(=O)C2CCN(S(=O)(=O)c3ccc4c(c3)NC(=O)C(C)S4)CC2)cc1C` (configuration not stated) gave IDE cell activ -5, CHT inh inactive, TMEM16A act inactive, IDE inh 6, CHT PAM inactive and ANO1 block inactive.
For CCn1c2ccccc2c2cc(NC(=O)C(C)OC(=O)c3ccc(NC(=O)CC#N)cc3)ccc21 (configuration not stated) the results were IDE cell activ -3, TMEM16A act inactive and IDE inh -2.
Screening CSc1ccc(/C=C(\C(=O)O)c2ccc(S(=O)(=O)N3CCCC3)s2)cc1 returned IDE cell activ 4, TMEM16A act inactive and IDE inh 1.
`CN(CC(=O)N1CCN(Cc2ccccc2)CC1)C(=O)Cc1ccc(Cl)c(Cl)c1` gave IDE cell activ -4, TMEM16A act inactive and IDE inh 0.
`NS(=O)(=O)c1ccc(NC(=S)NC(=O)C2CCCCC2)cc1` gave IDE cell activ 0, CHT inh inactive, TMEM16A act -4.7*, IDE inh 3, CHT PAM inactive and ANO1 block inactive.

Source: PubChem
